Assay results as given in PubChem BioAssay AID1159580 (chemical genetic matrix, 2015).
The campaign covered roughly 5,500 compounds. About 2,000 (36%) were called active. About 18% were inconclusive and are not listed. No stated cut-off is given here; in the data, active means normalized growth mostly below about 0.91 (no sharp cut-off); inconclusive means no clear call, values can overlap the other calls; inactive means mostly above about 0.92. The list shows a part of the results.

Test: chemical genetic growth profiling, strain panel (AID 1159580);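 further: tested at 20 µM; growth read once vehicle control cultures reached saturation at 30 °C; 1 = growth at the plate median or of vehicle wells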
Settings: S. cerevisiae deletion strains, growth OD
[1] = locus YDL101C, strain DUN1, stronger effect = lower value
[2] = locus YHR030C, strain SLT2, stronger effect = lower value
[3] = locus YPL241C, strain CIN2, stronger effect = lower value

Measured: normalized growth

CCC(C)Cn1c(Sc2ncc([N+](=O)[O-])s2)n[nH]c1=O (stereo unspecified)
active: locus YAR019C, strain CDC15, stronger effect = lower value 0.853 | locus YBL105C, strain PKC1, stronger effect = lower value 0.893 | locus YBR135W, strain CKS1, stronger effect = lower value 0.867 | locus YBR136W, strain MEC1, stronger effect = lower value 0.888 | locus YBR160W, strain CDC28, stronger effect = lower value 0.894 | locus YDL017W, strain CDC7, stronger effect = lower value 0.895 | locus YDL108W, strain KIN28, stronger effect = lower value 0.878 | locus YDL132W, strain cdc53, stronger effect = lower value 0.849 | locus YDR054C, strain cdc34, stronger effect = lower value 0.825 | locus YDR226W, strain ADK1, stronger effect = lower value 0.884 | locus YER133W, strain GLC7, stronger effect = lower value 0.69 | locus YFL009W, strain cdc4, stronger effect = lower value 0.844 | locus YFL029C, strain CAK1, stronger effect = lower value 0.848 | locus YFR003C, strain YPI1, stronger effect = lower value 0.901 | locus YFR028C, strain CDC14, stronger effect = lower value 0.888 | locus YGR092W, strain DBF2, stronger effect = lower value 0.469 | [2] 0.772 | locus YJR016C, strain ILV3, stronger effect = lower value 0.877 | locus YJR066W, strain TOR1 (second series), stronger effect = lower value 0.492 | locus YKL193C, strain SDS22, stronger effect = lower value 0.849 | locus YLR113W, strain HOG1, stronger effect = lower value 0.598 | locus YLR403W, strain SFP1, stronger effect = lower value 0.56 | locus YMR001C, strain CDC5, stronger effect = lower value 0.88 | locus YMR277W, strain FCP1, stronger effect = lower value 0.846 | locus YNL006W, strain LST8, stronger effect = lower value 0.894 | locus YNL161W, strain CBK1, stronger effect = lower value 0.875 | locus YNL207W, strain RIO2, stronger effect = lower value 0.867 | locus YNL222W, strain SSU72, stronger effect = lower value 0.865 | locus YOL078W, strain AVO1, stronger effect = lower value 0.856 | locus YPL153C, strain RAD53, stronger effect = lower value 0.657 | locus YPL209C, strain IPL1, stronger effect = lower value 0.891 | locus YPL256C, strain CLN2, stronger effect = lower value 0.695 | locus YPR025C, strain CCL1, stronger effect = lower value 0.888 | strain TSCII, stronger effect = lower value 0.85
inactive: locus YDL028C, strain MPS1, stronger effect = lower value 0.895 | [1] 0.932 | locus YDL214C, strain PRR2, stronger effect = lower value 0.794 | locus YDR052C, strain DBF4, stronger effect = lower value 0.93 | locus YDR477W, strain SNF1, stronger effect = lower value 0.711 | locus YER123W, strain YCK3, stronger effect = lower value 0.649 | locus YFR019W, strain FAB1, stronger effect = lower value 0.838 | locus YGR040W, strain KSS1, stronger effect = lower value 0.751 | locus YGR052W, strain FMP48, stronger effect = lower value 0.776 | locus YHR079C, strain IRE1, stronger effect = lower value 0.657 | locus YHR082C, strain KSP1, stronger effect = lower value 0.926 | locus YHR205W, strain SCH9, stronger effect = lower value 0.806 | locus YIL147C, strain SLN1, stronger effect = lower value 0.896 | locus YJL095W, strain BCK1, stronger effect = lower value 0.651 | locus YJL128C, strain PBS2, stronger effect = lower value 0.938 | locus YJL157C, strain FAR1, stronger effect = lower value 0.763 | locus YJR066W, strain TOR1, stronger effect = lower value 0.778 | locus YKL048C, strain ELM1, stronger effect = lower value 0.963 | locus YKL067W, strain YNK1, stronger effect = lower value 0.792 | locus YKL101W, strain HSL1, stronger effect = lower value 0.838 | locus YKL203C, strain TOR2, stronger effect = lower value 0.795 | locus YLR133W, strain CKI1, stronger effect = lower value 0.805 | locus YML070W, strain DAK1, stronger effect = lower value 0.759 | locus YMR205C, strain PFK2 (second series), stronger effect = lower value 0.844 | locus YNL020C, strain ARK1, stronger effect = lower value 0.826 | locus YNL183C, strain NPR1, stronger effect = lower value 0.652 | locus YNL307C, strain MCK1 (second series), stronger effect = lower value 0.714 | locus YOL136C, strain PFK27, stronger effect = lower value 0.766 | locus YOR061W, strain CKA2, stronger effect = lower value 0.85 | locus YOR119C, strain RIO1, stronger effect = lower value 0.735 | locus YOR231W, strain MKK1, stronger effect = lower value 0.722 | locus YOR329C, strain SCD5, stronger effect = lower value 0.908 | locus YPL031C, strain PHO85, stronger effect = lower value 0.674 | locus YPL204W, strain HRR25, stronger effect = lower value 0.683 | locus YPR106W, strain ISR1, stronger effect = lower value 0.943 | locus YPR111W, strain DBF20, stronger effect = lower value 0.938 | strain NNK1, stronger effect = lower value 0.932

N#Cc1ccc([N+](=O)[O-])s1
inactive: locus YGR229C, strain SMI1, stronger effect = lower value 0.992 | locus YNL322C, strain KRE1, stronger effect = lower value 1.01
active: locus YAL013W, strain DEP1, stronger effect = lower value 0.726 | locus YBR229C, strain ROT2, stronger effect = lower value 0.446 | [1] 0.201 | locus YDL134C, strain PPH21, stronger effect = lower value 0.0493 | locus YDR150W, strain NUM1, stronger effect = lower value 0.681 | locus YEL061C, strain CIN8, stronger effect = lower value 0.194 | locus YGR078C, strain PAC10, stronger effect = lower value 0.385 | [2] 0.0826 | locus YHR087W, strain rtc3, stronger effect = lower value 0.379 | locus YJL187C, strain SWE1, stronger effect = lower value 0.261 | locus YJR043C, strain POL32, stronger effect = lower value 0.564 | locus YJR075W, strain HOC1, stronger effect = lower value 0.198 | locus YKL190W, strain CNB1, stronger effect = lower value 0.0802 | locus YLR039C, strain RIC1, stronger effect = lower value 0.346 | locus YLR058C, strain SHM2 (second series), stronger effect = lower value 0.461 | locus YLR085C, strain ARP6, stronger effect = lower value 0.121 | locus YLR262C, strain YPT6, stronger effect = lower value 0.588 | locus YML094W, strain GIM5, stronger effect = lower value 0.271 | locus YMR219W, strain ESC1, stronger effect = lower value 0.7 | locus YMR263W, strain SAP30, stronger effect = lower value 0.46 | locus YNL153C, strain GIM3, stronger effect = lower value 0.382 | locus YNL298W, strain CLA4 (second series), stronger effect = lower value 0.105 | locus YNR030W, strain Alg12, stronger effect = lower value 0.096 | locus YOL006C, strain TOP1, stronger effect = lower value 0.115 | locus YPL055C, strain LGE1, stronger effect = lower value 0.547 | [3] 0.0815 | locus YPR135W, strain CTF4, stronger effect = lower value 0.186

N#CC(C#N)=Cc1ccc([N+](=O)[O-])c(O)c1
inactive: locus YAL040C, strain CLN3, stronger effect = lower value 1.04 | locus YCL061C, strain MRC1 (second series), stronger effect = lower value 0.991 | locus YDR363W, strain ESC2, stronger effect = lower value 0.968 | locus YER002W, strain NOP16, stronger effect = lower value 0.956 | locus YMR307W, strain GAS1, stronger effect = lower value 1.01 | locus YNL128W, strain TEP1, stronger effect = lower value 0.966 | locus YNL175C, strain NOP13, stronger effect = lower value 0.953 | locus YNL197C, strain WHI3, stronger effect = lower value 0.955 | locus YNL224C, strain SQS1, stronger effect = lower value 0.988 | locus YOR083W, strain WHI5 (second series), stronger effect = lower value 0.992 | [3] 0.988
